The record followed here is PubChem BioAssay.

Each structure is given as a SMILES string. Activity calls are given as the source filed them.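 How the source made its calls, unless noted: active means aptamer binding inhibition above 30%, about 3 SD of noise from non-fluorescent compounds; inactive means inhibition at or below 30%.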

A short description of assay [1]: reduced mouse 2C T cell binding to pMHC/ICAM-1 vesicles – MLPCN validation set, flow cytometry, LFA-1/ICAM-1 modulator project, pilot screen (AID 2523;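 active means response below a set limit, under 55% cells CD8-positive and vesicle-bound, and CD8 cells' 90th-percentile brightness under 279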;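 on vesicle binding response: mean PE anti-B7-1 fluorescence of CD8+ cells relative to row control; 100% = QL9-loaded vesicles with DMSO vehicle in the same plate row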). Particulars: 2C mouse CD8+ T cells, at 7 µM, stronger effect = lower value; double positive events: measured here: CD8+/vesicle+ event percentage. In general terms: Flow cytometry measures light scatter and fluorescence of single cells or particles in a stream.

The target of assay [2] is Integrin beta-1 (Homo sapiens) + Integrin alpha-4 (Homo sapiens) (UniProt P13612+P05556). As to the kind of experiment: alpha4beta1 integrin LIBS antibody binding reduction – U937 cells, HUTS-21 mAb, flow cytometry, validation set, VLA-4 allosteric modulator project, pilot screen (AID 2674;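 active means inhibition above 50%, about 3 SD of the validation set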;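 further: antibody binding induced by the VLA-4 ligand LDV present at three times its Kd; 0% = LDV ligand with antibody and no compound and 100% = antibody without LDV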). Particulars: HUTS-21 LIBS mAb binding, at 6.7 µM, stronger effect = higher value, binding induced by LDV ligand.

A short description of assay [3]: calorie-restriction mimetic ROS inhibitors, yeast – validation compound set, pilot screen (AID 2706;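 active means superoxide response below 65% of plate, a cut near 3 SD across the whole screen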;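 further: yeast exposed to compound for one week at 30 degrees C before staining; 100% = mean of all compound wells on the same plate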). The following applies: S. cerevisiae aging, superoxide DHE fluorescence; at 10 µM, stronger effect = lower value.
Assay [4] concerns the target Beta-adrenergic receptor kinase 1 (Homo sapiens) (UniProt P25098). As to the kind of experiment: GRK2 binders displacing RNA aptamer, biochemical, validation, human GRK2, bead flow cytometry (AID 488806). Particulars: bead-bound GRK2, FAM-aptamer displacement, at 10 µM, stronger effect = higher value.
Assay [5] has as its target AP-2 complex subunit beta (Homo sapiens) (UniProt P63010). As to the kind of experiment: beta-arrestin/AP2 interaction blockers – biochemical, validation set, GST-AP2 beads, flow cytometry, pilot screen (AID 504541;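 active means inhibition above 54%, about 3 SD of non-fluorescent compounds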;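 further: AP2 carries R879A mutation and is captured from E. coli lysate; bead-bound FITC arrestin peptide fluorescence measuring arrestin peptide binding to AP2; 0% = DMSO wells and 100% = excess unlabeled arrestin peptide control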). The following applies: FITC arrestin peptide, at 10 µM, stronger effect = higher value, AP2 beta2 appendage fragment, R879A mutant.
A short description of assay [6]: cytosolic pH regulators acting via V-ATPase – S. cerevisiae, pHLuorin, HTS validation (AID 504600; in the data active means response above about 15%;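 further: plate controls were DMSO for no effect and reference compound for full effect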). The following applies: V-ATPase proton transport, at 10 µM, stronger effect = higher value.
Assay [7] concerns anti-desmoglein-3 scFv antibody binding to human DSG3. As to the kind of experiment: blockers of pathogenic pemphigus antibody–desmoglein-3 binding – biochemical, validation compound set, bead-based, flow cytometry, pilot screen (AID 588368;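 active means binding below the plate cutoff, the plate median minus 3 SD, with a reading above zero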;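 further: signal is the median channel fluorescence of bead-bound GFP antibody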). Particulars: Protein G beads, DSG3-Fc, scFv-GFP binding, at 10 µM, stronger effect = lower value.
Assay [8] is described as follows: Nile Red efflux blockade in pump-expressing yeast – validation compound set, multiplex, phenotypic, pilot screen (AID 588506;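 active means efflux inhibition above 0.42, the validation set average plus 4 SD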;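 further: Nile Red retained in cells so higher fluorescence means more efflux inhibition; 0 = negative control wells and 1 = enniatin B 25 µM full block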). Particulars: S. cerevisiae pump-expressing triplex, Nile Red efflux flow cytometry; at 10 µM; stronger effect = higher value; the pumps come from Candida albicans.
The target in assay [9] is ATP-binding cassette sub-family B member 6 (Homo sapiens) (UniProt Q9NP58). As to the kind of experiment: blockers of ABCB6-driven porphyrin uptake – K562-ABCB6 cells, flow cytometry, validation set, pilot screen (AID 588550;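 active means inhibition above the screen-wide mean plus 3 SD, about 51%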;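 further: 0% = DMSO wells and 100% = benzethonium chloride 70 µM positive control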). The following applies: K562-ABCB6 porphyrin accumulation, 1 h, at 10 µM, stronger effect = higher value.
The nature of assay [10]: AML differentiation inducers, ER-HoxA9 marrow cells – cell-based, GFP/MAC1 double positive, flow cytometry, validation set, primary screen (AID 588685;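 active means differentiation response of at least 50%, scaled between solvent and reference control, from cells with both markers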;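 further: compound exposure lasts four days before antibody staining and flow analysis; 0% = DMSO wells and 100% = 5 µM fulvestrant positive control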). The following applies: stronger effect = higher value, normalized: vehicle 0, fulvestrant 100.
For assay [11], the target named is Beta-2 adrenergic receptor (Homo sapiens) (UniProt P07550). As to the kind of experiment: agonist-induced loss of surface beta2AR – cell-based, FAP fluorogen, flow cytometry, validation set, pilot screen (AID 504459;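 active means percent response above 42, roughly 3 SD of non-fluorescent test compounds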;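 further: agonist-driven loss of surface beta2AR via internalization measured by FAP dye flow cytometry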). The following applies: Am2.2-beta2AR cells, at 10 µM, stronger effect = higher value.
Sequence of Beta-2 adrenergic receptor (Homo sapiens) (P07550 whole entry, looked up): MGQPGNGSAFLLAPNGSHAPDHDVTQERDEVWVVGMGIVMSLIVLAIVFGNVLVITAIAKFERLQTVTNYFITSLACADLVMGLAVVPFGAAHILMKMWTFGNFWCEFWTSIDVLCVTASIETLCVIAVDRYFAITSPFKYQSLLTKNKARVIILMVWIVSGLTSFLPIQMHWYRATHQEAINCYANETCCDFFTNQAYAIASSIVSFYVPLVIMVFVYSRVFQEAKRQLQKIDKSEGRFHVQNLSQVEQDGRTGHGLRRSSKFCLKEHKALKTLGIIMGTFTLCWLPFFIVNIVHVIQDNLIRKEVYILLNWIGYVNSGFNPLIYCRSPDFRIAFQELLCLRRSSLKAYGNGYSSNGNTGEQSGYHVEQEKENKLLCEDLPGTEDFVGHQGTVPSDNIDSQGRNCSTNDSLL

Sequence of Integrin beta-1 (Homo sapiens) + Integrin alpha-4 (Homo sapiens) (P05556 whole entry, looked up): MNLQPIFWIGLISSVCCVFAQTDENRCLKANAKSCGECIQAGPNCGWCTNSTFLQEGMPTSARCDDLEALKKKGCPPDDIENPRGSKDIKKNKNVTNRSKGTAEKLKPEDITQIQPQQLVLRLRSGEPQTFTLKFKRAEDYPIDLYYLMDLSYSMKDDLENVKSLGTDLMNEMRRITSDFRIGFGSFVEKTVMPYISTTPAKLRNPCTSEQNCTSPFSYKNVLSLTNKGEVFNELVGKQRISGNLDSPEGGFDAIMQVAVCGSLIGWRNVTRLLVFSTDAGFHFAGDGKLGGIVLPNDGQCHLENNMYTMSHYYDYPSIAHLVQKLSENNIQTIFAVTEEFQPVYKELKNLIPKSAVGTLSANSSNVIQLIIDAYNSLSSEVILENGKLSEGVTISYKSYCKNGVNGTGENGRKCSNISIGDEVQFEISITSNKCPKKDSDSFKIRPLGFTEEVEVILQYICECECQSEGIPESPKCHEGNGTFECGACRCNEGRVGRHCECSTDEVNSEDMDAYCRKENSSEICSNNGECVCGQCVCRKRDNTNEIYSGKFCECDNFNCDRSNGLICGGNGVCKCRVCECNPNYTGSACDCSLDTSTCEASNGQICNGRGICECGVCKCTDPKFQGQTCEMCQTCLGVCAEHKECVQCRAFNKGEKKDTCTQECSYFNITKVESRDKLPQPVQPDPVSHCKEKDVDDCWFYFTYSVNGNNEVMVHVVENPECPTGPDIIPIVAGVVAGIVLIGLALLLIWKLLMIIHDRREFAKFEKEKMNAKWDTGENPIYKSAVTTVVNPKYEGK
Sequence of Integrin beta-1 (Homo sapiens) + Integrin alpha-4 (Homo sapiens) (P13612 whole entry, looked up): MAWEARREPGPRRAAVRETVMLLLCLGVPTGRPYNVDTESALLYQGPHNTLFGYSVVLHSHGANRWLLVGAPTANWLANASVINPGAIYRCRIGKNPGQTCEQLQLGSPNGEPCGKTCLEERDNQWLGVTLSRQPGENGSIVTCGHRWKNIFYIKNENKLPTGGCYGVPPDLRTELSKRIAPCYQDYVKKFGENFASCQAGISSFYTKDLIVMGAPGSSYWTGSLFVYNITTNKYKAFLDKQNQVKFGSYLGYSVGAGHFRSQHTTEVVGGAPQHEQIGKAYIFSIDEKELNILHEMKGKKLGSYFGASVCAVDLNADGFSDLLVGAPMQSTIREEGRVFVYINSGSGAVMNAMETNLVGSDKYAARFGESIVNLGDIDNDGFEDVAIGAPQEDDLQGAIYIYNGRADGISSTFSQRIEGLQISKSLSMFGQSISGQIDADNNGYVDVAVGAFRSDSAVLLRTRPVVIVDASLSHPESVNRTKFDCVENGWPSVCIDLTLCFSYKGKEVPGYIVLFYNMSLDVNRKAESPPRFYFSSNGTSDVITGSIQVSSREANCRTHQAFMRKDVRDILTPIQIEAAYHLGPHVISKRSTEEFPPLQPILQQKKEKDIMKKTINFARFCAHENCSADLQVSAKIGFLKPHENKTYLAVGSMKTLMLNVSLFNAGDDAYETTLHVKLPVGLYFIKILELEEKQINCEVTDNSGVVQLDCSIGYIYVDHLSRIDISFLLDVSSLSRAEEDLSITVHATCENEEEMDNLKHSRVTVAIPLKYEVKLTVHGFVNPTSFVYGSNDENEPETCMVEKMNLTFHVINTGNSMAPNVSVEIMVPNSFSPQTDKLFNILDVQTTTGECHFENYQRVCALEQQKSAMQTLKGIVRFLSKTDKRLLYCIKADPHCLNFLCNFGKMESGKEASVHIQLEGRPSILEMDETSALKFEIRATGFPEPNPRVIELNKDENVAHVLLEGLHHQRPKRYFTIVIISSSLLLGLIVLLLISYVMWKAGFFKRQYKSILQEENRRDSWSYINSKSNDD
Sequence of Beta-adrenergic receptor kinase 1 (Homo sapiens) (P25098 whole entry, looked up): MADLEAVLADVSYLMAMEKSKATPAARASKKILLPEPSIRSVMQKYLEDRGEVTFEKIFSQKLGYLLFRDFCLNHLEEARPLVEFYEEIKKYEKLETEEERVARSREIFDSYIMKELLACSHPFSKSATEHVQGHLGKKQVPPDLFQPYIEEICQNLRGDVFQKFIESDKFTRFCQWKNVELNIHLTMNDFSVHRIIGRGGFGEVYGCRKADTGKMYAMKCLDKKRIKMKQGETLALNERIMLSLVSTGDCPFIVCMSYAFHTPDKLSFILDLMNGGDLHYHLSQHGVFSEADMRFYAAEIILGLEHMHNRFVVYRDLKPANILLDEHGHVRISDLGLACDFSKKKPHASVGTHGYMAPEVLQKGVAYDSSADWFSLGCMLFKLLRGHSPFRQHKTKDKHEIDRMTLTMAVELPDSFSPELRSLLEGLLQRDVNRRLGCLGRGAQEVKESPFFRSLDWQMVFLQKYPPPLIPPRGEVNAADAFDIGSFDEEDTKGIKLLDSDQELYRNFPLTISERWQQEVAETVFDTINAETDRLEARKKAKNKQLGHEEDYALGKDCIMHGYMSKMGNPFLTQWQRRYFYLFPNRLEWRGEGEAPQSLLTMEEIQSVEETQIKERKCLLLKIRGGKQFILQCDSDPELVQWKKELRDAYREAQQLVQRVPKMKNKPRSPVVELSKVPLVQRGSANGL
Sequence of ATP-binding cassette sub-family B member 6 (Homo sapiens) (Q9NP58 whole entry, looked up): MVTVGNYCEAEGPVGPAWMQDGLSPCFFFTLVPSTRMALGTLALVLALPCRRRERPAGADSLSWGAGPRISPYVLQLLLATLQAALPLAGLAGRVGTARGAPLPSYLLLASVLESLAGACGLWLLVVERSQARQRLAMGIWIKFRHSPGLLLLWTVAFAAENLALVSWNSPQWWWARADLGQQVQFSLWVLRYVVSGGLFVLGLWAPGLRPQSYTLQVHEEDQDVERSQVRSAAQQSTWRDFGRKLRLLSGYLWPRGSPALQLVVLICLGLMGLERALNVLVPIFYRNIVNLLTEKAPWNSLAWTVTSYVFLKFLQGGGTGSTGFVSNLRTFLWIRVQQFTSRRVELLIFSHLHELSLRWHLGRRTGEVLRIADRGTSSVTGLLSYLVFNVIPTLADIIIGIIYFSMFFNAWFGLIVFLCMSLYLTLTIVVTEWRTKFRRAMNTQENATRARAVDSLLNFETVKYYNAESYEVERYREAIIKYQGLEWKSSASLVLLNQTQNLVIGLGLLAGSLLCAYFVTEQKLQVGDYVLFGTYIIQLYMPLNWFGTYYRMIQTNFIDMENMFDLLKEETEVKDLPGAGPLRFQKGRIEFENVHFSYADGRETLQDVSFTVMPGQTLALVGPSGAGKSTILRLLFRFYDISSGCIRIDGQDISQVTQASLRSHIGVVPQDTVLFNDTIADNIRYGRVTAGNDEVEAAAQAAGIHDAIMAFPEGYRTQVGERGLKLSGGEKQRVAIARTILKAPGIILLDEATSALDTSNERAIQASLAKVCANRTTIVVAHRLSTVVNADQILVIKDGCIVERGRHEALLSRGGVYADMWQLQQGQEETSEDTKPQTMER
Sequence of AP-2 complex subunit beta (Homo sapiens) (P63010 whole entry, looked up, the tested form may be a part, one chain of several): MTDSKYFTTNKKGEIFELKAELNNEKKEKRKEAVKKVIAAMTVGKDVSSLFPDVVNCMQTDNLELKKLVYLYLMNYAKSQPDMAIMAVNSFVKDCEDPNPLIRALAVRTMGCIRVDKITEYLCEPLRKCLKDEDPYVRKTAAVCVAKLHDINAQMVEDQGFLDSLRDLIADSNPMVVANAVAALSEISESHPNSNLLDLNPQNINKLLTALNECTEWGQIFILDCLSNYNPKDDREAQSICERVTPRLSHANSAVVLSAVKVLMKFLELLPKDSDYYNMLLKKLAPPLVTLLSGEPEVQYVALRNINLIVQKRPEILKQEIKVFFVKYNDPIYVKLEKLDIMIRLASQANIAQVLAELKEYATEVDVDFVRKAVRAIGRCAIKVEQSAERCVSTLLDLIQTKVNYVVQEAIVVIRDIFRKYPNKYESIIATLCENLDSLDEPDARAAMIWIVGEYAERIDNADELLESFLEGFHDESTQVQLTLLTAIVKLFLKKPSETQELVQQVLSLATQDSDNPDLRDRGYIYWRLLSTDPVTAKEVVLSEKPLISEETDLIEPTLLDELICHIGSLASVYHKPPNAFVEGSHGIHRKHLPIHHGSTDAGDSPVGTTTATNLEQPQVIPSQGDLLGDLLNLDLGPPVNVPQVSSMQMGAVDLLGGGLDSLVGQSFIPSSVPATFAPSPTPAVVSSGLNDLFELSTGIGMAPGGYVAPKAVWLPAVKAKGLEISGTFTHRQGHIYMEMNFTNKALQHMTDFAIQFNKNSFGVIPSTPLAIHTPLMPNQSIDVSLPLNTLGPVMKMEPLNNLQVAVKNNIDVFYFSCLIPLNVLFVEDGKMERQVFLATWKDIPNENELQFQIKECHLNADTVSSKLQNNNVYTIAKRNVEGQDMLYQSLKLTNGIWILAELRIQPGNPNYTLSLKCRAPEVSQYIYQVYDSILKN

In the case of `N=c1ccn(CC(=O)NC(N)=O)c2ccccc12`, the double positive events in [1] was found to be 55.8%. For the same molecule, in assay [1], the vesicle binding response is 241% (inactive). The inhibition (as a rule, the relative decrease from the control value, in per cent) is 12.8% (inactive) in [2], 8.55% (inactive) in assay [5] and -15% (inactive) in assay [9]. The superoxide response (% of plate) in assay [3] is 99.5% (inactive). Moreover, the aptamer binding inhibition in assay [4] is 4% (inactive). Also, the response in assay [6] is 14.2% (inactive). Also, in assay [7], the binding (% of control) was 95.7% (inactive). Besides, in assay [8], the efflux inhibition (fraction of control) is -0.09 (inactive). Besides, the differentiation response in assay [10] is -3.43% (inactive).
As to `CSc1ccc2c(c1)N(CCC1CCCCN1C)c1ccccc1S2` (stereo not given), in [1], the double positive events came to 66.7%. Besides, the vesicle binding response in assay [1] is 166% (inactive). For the same molecule, the figures for the inhibition in assay [2] and in [5] were 27.1% (inactive) and 0.21% (inactive), respectively. The superoxide response (% of plate) in assay [3] is 88.6% (inactive). The aptamer binding inhibition in assay [4] is -7% (inactive). The response in assay [11] was 60.7% (active); in assay [6], -0.24% (inactive). Besides, in assay [7], the binding (% of control) was 106% (inactive). For the same molecule, in assay [8], the efflux inhibition (fraction of control) was -0.145 (inactive). Besides, in assay [10], the differentiation response was 11.5% (inactive).
In assay [1], `COc1c2occc2c(OC)c2c(=O)cc(C(F)(F)C(F)(F)F)oc12` came in with a double positive events of 50%. Moreover, in assay [1], the vesicle binding response is 156% (inactive). In addition, the inhibition in assay [2] was 3.49% (inactive); in assay [5], -6.1% (inactive); in [9], 9% (inactive). Besides, the superoxide response (% of plate) in [3] is 123% (inactive). Besides, the aptamer binding inhibition in [4] is 2% (inactive). The response in [6] is -16% (inactive). Further, the binding (% of control) in assay [7] was 103% (inactive). In assay [8], the efflux inhibition (fraction of control) was 0.03 (inactive). Also, in assay [10], the differentiation response was -16.4% (inactive).
`CC(=O)N1CC2(C)CN(C(C)=O)CC(C)(C1)C2` displayed a double positive events in assay [1] of 60.3%. Besides, the vesicle binding response in [1] was 169% (inactive). Besides, the inhibition in assay [2] is 8.25% (inactive); in [5] it was -12.9% (inactive); in [9], -1% (inactive). Moreover, in assay [3], the superoxide response (% of plate) is 91.7% (inactive). In assay [4], the aptamer binding inhibition was -2% (inactive). Besides, the response was -23.9% (inactive) in assay [11] and 1.35% (inactive) in assay [6]. The binding (% of control) in [7] is 100% (inactive). The efflux inhibition (fraction of control) in [8] was 0 (inactive). The differentiation response in [10] was -4.99% (inactive).
As to `CCCCC[C@H](O)/C=C/[C@@H]1[C@@H](CCCCCCC(=O)O)[C@@H](O)C[C@H]1O`, in assay [1], the double positive events came out at 55.5%. Further, the vesicle binding response in assay [1] was 114% (inactive). The values for the inhibition in assay [2], in [5] and in [9] were 5.36% (inactive), -0.39% (inactive) and 9% (inactive), respectively. In addition, the superoxide response (% of plate) in assay [3] was 104% (inactive). Further, the aptamer binding inhibition in assay [4] was 2% (inactive). Further, the response in assay [6] is 1.43% (inactive). Also, the binding (% of control) in assay [7] was 99.8% (inactive). Also, in assay [8], the efflux inhibition (fraction of control) is 0.29 (inactive). Further, in [10], the differentiation response is -26% (inactive).
`COc1ccc(C(=O)[C@H]2[C@H]3C(=O)N(c4ccccc4)C(=O)[C@H]3C3C=CC=NN32)cc1` (stereo not given in full) came in with a double positive events in assay [1] of 62.9%. Moreover, the vesicle binding response in assay [1] was 227% (inactive). In addition, the results for the inhibition in [2], in assay [5] and in [9] were -7.79% (inactive), 28.5% (inactive) and -9% (inactive), respectively. For the same molecule, in [3], the superoxide response (% of plate) is 96.9% (inactive). For the same molecule, the aptamer binding inhibition in [4] was 3% (inactive). Further, the results for the response in assay [11] and in [6] were 0.22% (inactive) and -6.05% (inactive), respectively. For the same molecule, in assay [7], the binding (% of control) was 99.8% (inactive). Further, the efflux inhibition (fraction of control) in [8] is 0.01 (inactive). Moreover, in [10], the differentiation response is -8.96% (inactive).
Turning to `Cc1csc(-c2coc3cc(O)cc(C)c3c2=O)n1`, the double positive events in assay [1] was 63.8%. For the same molecule, the vesicle binding response in assay [1] is 138% (inactive). Besides, the inhibition was 2.3% (inactive) in assay [2], 13.4% (inactive) in assay [5] and 17% (inactive) in assay [9]. Also, in assay [3], the superoxide response (% of plate) is 119% (inactive). Also, the aptamer binding inhibition in [4] was 2% (inactive). The response is 0.13% (inactive) in [11] and -4.09% (inactive) in assay [6]. Also, the binding (% of control) in [7] was 97.4% (inactive). For the same molecule, the efflux inhibition (fraction of control) in assay [8] is -0.03 (inactive). Besides, the differentiation response in assay [10] is 2.4% (inactive).
